Screening data from PubChem BioAssay.
TEAD-YAP inh: TEAD-YAP interaction inhibition; AID 1259422; inhibition, % at 9.12 µM; actives 1.4% (n = 640,000); HEK-TIYL cells, TEAD-Gal4/YAP UAS-luciferase luminescence; in the data active = inhibition above about 32%
FBW7 activator: human FBW7 E3 ligase activation, primary screen; Q969H0; AlphaScreen FBW7–phospho-cyclin E peptide binding, activator screen; normalized activity (activation), % at 26.1 µM; actives 0.13% (n = 650,000); AID 1259310; in the data active = normalized activity above about 1.9%;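 also: purified mutant Fbw7 with reduced substrate affinity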
Target sequence (Q969H0 whole entry, looked up): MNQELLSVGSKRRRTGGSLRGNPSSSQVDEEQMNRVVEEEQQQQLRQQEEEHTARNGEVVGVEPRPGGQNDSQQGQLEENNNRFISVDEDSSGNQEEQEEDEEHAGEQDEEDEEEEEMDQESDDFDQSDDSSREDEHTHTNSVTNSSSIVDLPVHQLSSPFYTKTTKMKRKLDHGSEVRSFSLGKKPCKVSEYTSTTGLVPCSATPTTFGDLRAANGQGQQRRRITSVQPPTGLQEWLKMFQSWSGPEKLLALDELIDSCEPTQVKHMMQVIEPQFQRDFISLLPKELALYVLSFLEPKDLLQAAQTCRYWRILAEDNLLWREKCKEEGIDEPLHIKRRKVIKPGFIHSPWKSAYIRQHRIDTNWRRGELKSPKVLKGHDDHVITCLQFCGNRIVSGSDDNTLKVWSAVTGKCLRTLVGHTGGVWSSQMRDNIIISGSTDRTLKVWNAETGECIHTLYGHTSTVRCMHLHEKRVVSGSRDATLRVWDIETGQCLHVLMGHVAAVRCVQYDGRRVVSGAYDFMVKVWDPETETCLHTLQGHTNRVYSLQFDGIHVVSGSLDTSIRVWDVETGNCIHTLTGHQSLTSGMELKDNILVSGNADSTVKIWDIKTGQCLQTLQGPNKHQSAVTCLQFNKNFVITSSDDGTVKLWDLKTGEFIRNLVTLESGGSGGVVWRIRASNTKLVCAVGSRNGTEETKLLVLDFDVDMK
MITF primary: human MITF inhibition, primary screen; inhibition, % at 2.6 µM; O75030; AlphaScreen MITF homodimerization, bead proximity signal; actives 0.91% (n = 650,000); AID 1259374; in the data active = inhibition above about 50%
GPR151 activ: activates the human receptor GPR151. Q8TDV0. PathHunter beta-arrestin GPR151 cells, luminescence. activation, % at 11.2 µM. actives 1% (n = 650,000). AID 1508602; in the data active = activation above about 4.9%
A number is an active result; - = inactive. The list is not random: actives were taken first. Their share in the collection is about 3.5%.

SMILES	TEAD-YAP inh	FBW7 activator	MITF primary	GPR151 activ
O=C(c1cc(Br)cc(Br)c1)N1CCCCCC1	-	-	-	-
CC(=O)c1c(C)cn(CCC(=O)O)c1C	-	-	-	-
Cc1cc(NCCc2ccc(O)cc2)nc(Nc2ccc(-n3ccnc3)cc2)n1	41.8	-	-	-
O=C(N/N=C/c1ccc(O)cc1O)C(=O)N/N=C/c1ccc(O)cc1O	-	-	99	-
Cc1cc(C)n(CCCNCC(O)COCc2ccccc2)n1 (stereo not drawn)	-	-	-	-
O=S1(=O)CCC(NC(=S)Nc2ccc(O)cc2)C1 (stereo not drawn)	-	-	-	-
CCN(CC)S(=O)(=O)c1ccc(Cl)c(C(=O)Nc2sc3c(c2C#N)CCC3)c1	34	-	-	-
COc1ccc(N2C(=O)NC3CC2(C)Oc2ccc(Cl)cc23)cc1OC (stereo not drawn)	-	2.2	-	-
CCCOc1ccc(/C=N/NC(=O)c2ccoc2C)cc1	-	-	-	-
O=C(CCl)N(C1CC1)C1CCS(=O)(=O)C1 (stereo not drawn)	54.2	-	-	-
O=C(COc1ccccc1)Nc1ccc(N2CCC(NCCN3CCNC3=O)CC2)cc1	-	-	-	-
Cc1ccc(F)c(CN[C@H]2C[C@H]3C(=O)N4CCC[C@@H]4C(=O)N3C2)c1	-	-	-	-
CCC(=O)Nc1ccc(Oc2ccc3c(c2)C(=O)NC3=O)cc1	-	-	-	-
O=C(O)c1cc(NS(=O)(=O)c2ccc(Cl)c(C(=O)O)c2)ccc1O	-	-	81	-
CC1CCN(S(=O)(=O)c2ccc3nc(-c4cccs4)cc(C(=O)O)c3c2)CC1	-	-	-	-
Cc1nnc(C2CCCN(C(=O)NC3CCCCC3)C2)s1 (stereo not drawn)	-	-	-	-
CCN(CC)c1ccc(C2Nc3ccccc3NC3=C2C(=O)CC(C)(C)C3)cc1 (stereo not drawn)	53.6	-	-	-
COc1ccc(-c2nnc3ccc(SCC(=O)Nc4cccc(NC(C)=O)c4)nn23)cc1	-	-	-	-
COc1ccccc1NC(=O)c1cc(-c2ccc(F)cc2)c[nH]1	-	-	-	-
Cc1ccc(S(=O)(=O)N2CCN(C3CS(=O)(=O)CC3O)CC2)cc1 (stereo not drawn)	-	-	-	-
O=C(Nc1ccc(N2CCOCC2)cc1)c1ccnc(Nc2ccc(N3CCOCC3)cc2)c1	-	-	-	-
CCc1ccc(Nc2nc(-c3ccccn3)cs2)cc1	40	-	-	-
O=C(O)CCC(=O)Nc1ccc(Cl)c(C(=O)O)c1	-	-	-	-
N#Cc1ccc(/C=N/NC(=O)c2cc(O)cc(O)c2)cc1	33.0	-	-	-
COc1ccc(N(CC(=O)c2ccc(C3CCCCC3)cc2)C2=NCCCCC2)c(OC)c1	55	-	-	-
SMILES	TEAD-YAP inh	FBW7 activator	MITF primary	GPR151 activ
c1cncc(-c2nc(C3CCCCC3)no2)c1	-	-	-	-
Cc1ccc(N2C(=O)C(Cl)=C(N(C)c3ccccc3)C2=O)cc1	52	-	-	-
CCC1CCCCN1C(=O)Cn1c(=O)n(-c2ccc(F)cc2)c(=O)c2sccc21 (stereo not drawn)	-	-	-	-
Cc1cc(Cl)c(S(N)(=O)=O)cc1OCC(=O)NC1CCCCC1	-	-	-	-
O=C(Nc1ccc(Br)cc1)/C(=C\c1ccc([N+](=O)[O-])cc1)NC(=O)c1ccccc1Br	-	-	-	-
CC(C)(C)c1ccc(OCCSc2nc3ccccc3n2CC(N)=O)cc1	48	-	-	-
C/C(=N\Nc1cc(N2CCOCC2)ncn1)c1ccc(O)c(C)c1	-	-	-	-
O=C(Nc1cc(-c2ccncc2)c[nH]c1=O)C1Cc2c(ccc3ccccc23)O1 (stereo not drawn)	33	-	-	-
Cc1cccc(C(=O)Nc2c(C(=O)NCc3ccco3)cnn2-c2ccccc2)c1	-	-	-	-
COc1cc(Nc2nc(Nc3ccccn3)nc3c2ncn3-c2ccsc2)cc(OC)c1OC	-	-	-	-
Cc1ccc2c(c1)C1C=CCC1C(C(=O)O)N2 (stereo not drawn)	-	-	70	-
O=C(COC(=O)c1cc(O)[nH]c(=O)c1)Nc1ccc([N+](=O)[O-])cc1Br	-	-	-	-
CCOC(=O)C(O)(c1ccc(N(CC)C(=O)c2ccccc2)cc1)C(F)(F)F (stereo not drawn)	-	2.6	-	-
Cc1sc2ncnc(Nc3ccc(Cl)cc3)c2c1C	-	-	-	-
O=C(COc1ccccc1)Nc1ccc(Oc2ccc3c(c2)C(=O)NC3=O)cc1	51	-	-	-
CCOC(=O)NC(c1ccccc1)C(C(=O)OCC)C(=O)OCC (stereo not drawn)	-	2.3	-	-
